Laboratory results as given in PubChem BioAssay (EPA / NIEHS).
A structure can be active in one record and inactive in another. The source made the active and inactive calls. Rule for the calls: active = hit-call score of the fitted dose curve at least 0.9, where 1 is the maximum; inactive = score below 0.9.

Test: BSK_BT_Bcell_Proliferation: Viability Assessment in the BioMAP Diversity Plus: BT Assay for B cell Proliferation (AID 2284227)
Settings: primary human B cells with PBMC
Procedure: BSK_BT is a cell-based, multiplexed-readout assay that uses B cell and peripheral blood mononuclear cells, a human vascular primary cell co-culture, with measurements taken at 24 hours after chemical dosing in a microplate: 96-well plate.BSK_BT_Bcell_Proliferation is an assay component measured in the BSK_BT assay. It measures protein content, a form of viability reporter, as detected with absorbance signals by Sulforhodamine staining technology.Data from the assay component BSK_BT_Bcell_Proliferation was analyzed at the endpoint, BSK_BT_Bcell_Proliferation, in the positive analysis fitting direction relative to DMSO as the negative control and baseline of activity. Using a type of viability reporter, gain or loss-of-signal activity can be used to understand cellular changes in viability. To generalize the intended target to other relatable targets, this assay endpoint is annotated to the 'cell cycle' intended target family, where the subfamily is 'proliferation'.
The levels of cell surface (or secreted, indicated by the prefix "s") biomarker endpoints were measured by ELISA. Overt cytotoxicity to cells in confluent adherent cultures (all systems other than the BT system) was assessed by measuring total protein levels using sulforhodamine B (SRB) staining in parallel cultures at the time of biomarker measurements, indicated as SRB endpoints. For proliferation assays for adherent cell types, individual cell types are cultured at sub-confluence and relative cell numbers quantified by SRB staining at time points optimized for each system (48 h: 3C and CASM3C systems; 72 h: BT and HDF3CGF systems; 96 h: SAg system). SRB was performed by staining cells with 0.1% SRB after fixation with 10% TCA and reading wells at 560 nm.Viability and proliferation of PBMC (T cells) was quantified by Alamar Blue reduction for the SAg and BT systems. For PBMC viability (referred to as PBMC Cytotoxicity within the assay endpoint names), cells were plated (75,000/well in a 96-well plate) and then chemical samples added for 1 h before addition of activators, SEB and TSST-1 (20 ng/mL final concentration each). Cells were incubated for 90 h. Then, Alamar Blue (20 uL/well) (Invitrogen, Cat DAL1100) was added for 6 h, and the plates were read with a fluorescence microplate reader at 546/580 nm (excitation/emission). For PBMC proliferation, cells were plated and activated as above but incubated for only 16 h prior to addition of Alamar Blue. Plates were read after 6 h.
With O=S(=O)(O)C(F)(F)C(F)(F)C(F)(F)C(F)(F)C(F)(F)C(F)(F)F the outcome was “inactive”. For O=C(O)C(F)(F)C(F)(F)C(F)(F)C(F)(F)C(F)(F)C(F)(F)C(F)(F)C(F)(F)C(F)(F)F, the outcome was “inactive” and the AC50 was 20.4 µM (active). In the case of O=C(O)C(F)(F)C(F)(F)C(F)(F)C(F)(F)C(F)(F)F, the outcome is reported as “inactive”. For O=C(O)C(F)(F)C(F)(F)C(F)(F)C(F)(F)C(F)(F)C(F)(F)C(F)(F)C(F)(F)F, the outcome was “inactive” and the AC50 was 30 µM (active). In the case of Oc1c(Cl)c(Cl)c(Cl)c(Cl)c1Cl, the outcome is reported as “inactive”. In the case of Sc1ccccc1, the outcome is reported as “inactive”. With NS(=O)(=O)C(F)(F)C(F)(F)C(F)(F)C(F)(F)C(F)(F)C(F)(F)C(F)(F)C(F)(F)F the outcome was “inactive”. With O=S(=O)(O)C(F)(F)C(F)(F)C(F)(F)C(F)(F)F the outcome was “inactive”.
